{"source": "the antibiotic and cytotoxicity screens of Wong et al. (2023)", "note": "Screen size: about 39,000 compounds; about 3,300 (8.5%) were called active. The sample as a whole holds a higher share of actives than the screen did.", "data": [{"test_system": "HepG2", "assay": "cytotoxicity call (relative viability < 0.9)", "details": "10 µM", "values": [{"smiles": "COc1ccc(S(=O)(=O)Nc2ccc3c(c2)C(=O)N([C@@H](C)CO)C[C@H](C)[C@H](CN(C)CC2CCCCC2)OCCCC[C@H](C)O3)cc1", "cytotoxicity call": "inactive"}, {"smiles": "C[C@@H]1CN([C@H](C)CO)C(=O)c2cc(C3=CCCC3)cnc2O[C@@H]1CN(C)S(=O)(=O)c1cn(C)cn1", "cytotoxicity call": "inactive"}, {"smiles": "C[C@H](CO)N1C[C@H](C)[C@@H](CN(C)Cc2ccccc2)Oc2ccc(NC(=O)CCCN(C)C)cc2C1=O", "cytotoxicity call": "inactive"}, {"smiles": "CCC(=O)O[C@H]1[C@H](O[C@@H]2[C@@H](C)[C@H](O[C@H]3C[C@@](C)(OC)[C@@H](O)[C@H](C)O3)[C@@H](C)C(=O)O[C@H](CC)[C@@](C)(O)[C@H](O)[C@@H](C)C(=O)[C@H](C)C[C@@]2(C)O)O[C@H](C)C[C@@H]1N(C)C", "cytotoxicity call": "inactive"}, {"smiles": "Cn1cnc(S(=O)(=O)N[C@@H]2C=C[C@@H](CC(=O)Nc3ccccc3)O[C@@H]2CO)c1", "cytotoxicity call": "inactive"}, {"smiles": "C[C@@H]1CN([C@H](C)CO)C(=O)c2cc(NS(=O)(=O)c3ccc(F)cc3)ccc2O[C@@H](C)CCCCO[C@H]1CN(C)C(=O)Nc1ccccc1", "cytotoxicity call": "active"}, {"smiles": "Cc1ccc(S(=O)(=O)N(C)C[C@@H]2Oc3ccc(NC(=O)CCCN(C)C)cc3CC(=O)N([C@H](C)CO)C[C@H]2C)cc1", "cytotoxicity call": "inactive"}, {"smiles": "O=C(N[C@H]1CC=CC[C@H](CC(=O)N(CCO)Cc2ccccc2)C(=O)N[C@@H](Cc2ccccc2)COC1=O)OCC1c2ccccc2-c2ccccc21", "cytotoxicity call": "active"}, {"smiles": "C[C@@H]1CN([C@H](C)CO)C(=O)c2cc(NS(=O)(=O)c3cn(C)cn3)ccc2O[C@@H]1CN(C)S(=O)(=O)c1cccs1", "cytotoxicity call": "inactive"}, {"smiles": "C[C@@H]1CCCCO[C@H](CN(C)C(=O)Nc2cccc3ccccc23)[C@@H](C)CN([C@@H](C)CO)C(=O)c2cc(NS(=O)(=O)c3ccccc3)ccc2O1", "cytotoxicity call": "inactive"}, {"smiles": "COc1ccc(CNCC(=O)O)cc1", "cytotoxicity call": "inactive"}, {"smiles": "COc1ccc(S(=O)(=O)N(C)C[C@H]2Oc3ccc(NC(=O)CCCN(C)C)cc3C(=O)N([C@H](C)CO)C[C@@H]2C)cc1", "cytotoxicity call": "inactive"}, {"smiles": "C[C@@H]1CN([C@H](C)CO)C(=O)c2cc(NC(=O)Nc3ccc(C(F)(F)F)cc3)ccc2O[C@@H](C)CCCCO[C@H]1CN(C)Cc1ccccc1", "cytotoxicity call": "active"}, {"smiles": "C[C@H](CO)N1C[C@H](C)[C@H](CN(C)Cc2ccc3c(c2)OCCN3C)OCc2cnnn2CCCC1=O", "cytotoxicity call": "inactive"}, {"smiles": "CO[C@@H]1CN(C)C(=O)c2ccc(NC(=O)Nc3ccccc3F)cc2OC[C@H](C)N(Cc2ccccc2C(=O)O)C[C@H]1C", "cytotoxicity call": "inactive"}, {"smiles": "COc1ccc(S(=O)(=O)N(C)C[C@H]2OCCCC[C@H](C)Oc3ccc(NS(C)(=O)=O)cc3C(=O)N([C@H](C)CO)C[C@@H]2C)cc1", "cytotoxicity call": "inactive"}, {"smiles": "C[C@@H]1CN([C@H](C)CO)C(=O)c2cc(NC(=O)CCC(F)(F)F)ccc2O[C@@H](C)CCCCO[C@H]1CN(C)Cc1ccncc1", "cytotoxicity call": "inactive"}, {"smiles": "C[C@H]1CN([C@@H](C)CO)C(=O)c2cc(NC(=O)Nc3ccccc3)ccc2O[C@H]1CN(C)Cc1ccc(C(F)(F)F)cc1", "cytotoxicity call": "inactive"}, {"smiles": "Cc1ccc(=O)n(-c2ccccc2)c1", "cytotoxicity call": "inactive"}, {"smiles": "COc1ccc(NC(=O)Nc2ccc3c(c2)C(=O)N([C@@H](C)CO)C[C@H](C)[C@H](CN(C)Cc2ccncc2)OCCCC[C@H](C)O3)cc1", "cytotoxicity call": "inactive"}, {"smiles": "COc1ccc2c3c([nH]c2c1)[C@@H](CO)N(C[C@]13CCN(CC1)Cc1ccccc1OC)C(=O)Nc1ccc(cc1)F", "cytotoxicity call": "active"}, {"smiles": "COc1ccc(S(=O)(=O)N(C)C[C@@H]2OCCCC[C@@H](C)Oc3ccc(NC(=O)C4CCCCC4)cc3C(=O)N([C@H](C)CO)C[C@H]2C)cc1", "cytotoxicity call": "active"}, {"smiles": "C[C@H](CO)N1C[C@H](C)[C@@H](CN(C)Cc2ccc(Oc3ccccc3)cc2)Oc2ccc(NC(=O)CCCN(C)C)cc2CC1=O", "cytotoxicity call": "inactive"}, {"smiles": "C[C@@H]1CN([C@H](C)CO)C(=O)c2cc(NC(=O)Nc3ccc(F)cc3)ccc2O[C@@H](C)CCCCO[C@@H]1CN(C)CC1CCCCC1", "cytotoxicity call": "active"}, {"smiles": "C[C@@H]1CN([C@H](C)CO)C(=O)c2cc(C#Cc3cccc(F)c3)cnc2O[C@@H]1CN(C)CC1CCOCC1", "cytotoxicity call": "inactive"}, {"smiles": "COc1oc(C(=O)NC2CCCCC2)c(-c2ccc(Cl)cc2)c1S(=O)(=O)c1ccc(Br)cc1", "cytotoxicity call": "inactive"}, {"smiles": "C[C@@H]1CN([C@@H](C)CO)C(=O)Cc2cc(NS(=O)(=O)c3ccccc3)ccc2O[C@@H]1CN(C)Cc1ccc(Cl)c(Cl)c1", "cytotoxicity call": "active"}, {"smiles": "COC1C(=O)C2(C)C(OC)CC3OCC3(OC(C)=O)C2C(OC(=O)c2ccccc2)C2(O)CC(OC(=O)C(O)C(NC(=O)OC(C)(C)C)c3ccccc3)C(C)=C1C2(C)C", "note": "(centres undefined)", "cytotoxicity call": "active"}, {"smiles": "CCOC(=O)CN1CCN(C=O)CC1", "cytotoxicity call": "active"}, {"smiles": "C[C@@H]1CN([C@H](C)CO)C(=O)c2cc(NS(=O)(=O)c3ccc(Cl)cc3)ccc2O[C@@H](C)CCCCO[C@@H]1CN(C)S(=O)(=O)c1cccs1", "cytotoxicity call": "inactive"}, {"smiles": "S=C1SCN(Cc2ccccc2)CN1Cc1ccccc1", "cytotoxicity call": "active"}, {"smiles": "CCOC(=O)[C@H](Cc1ccccc1)NC(=O)Cn1cc(C(=O)NO)nn1", "cytotoxicity call": "inactive"}, {"smiles": "COc1cc(N2CCC(N3CCN(C)CC3)CC2)ccc1Nc1ncc(Cl)c(Nc2ccccc2S(=O)(=O)C(C)C)n1", "cytotoxicity call": "active"}, {"smiles": "C[C@H]1CN([C@@H](C)CO)C(=O)c2cc(NC(=O)Cc3cn(C)c4ccccc34)ccc2O[C@@H]1CN(C)Cc1ccc(Oc2ccccc2)cc1", "cytotoxicity call": "active"}, {"smiles": "C[C@@H]1CCCCO[C@H](CN(C)C(=O)C2CCCCC2)[C@@H](C)CN([C@H](C)CO)C(=O)c2cc(NC(=O)Nc3ccc(F)cc3)ccc2O1", "cytotoxicity call": "inactive"}, {"smiles": "C[C@H](CO)N1C[C@H](C)[C@@H](CN(C)C(=O)Nc2ccc3c(c2)OCO3)OCCCC[C@H](C)Oc2ccc(NS(=O)(=O)c3ccc(Cl)cc3)cc2C1=O", "cytotoxicity call": "inactive"}, {"smiles": "CCn1c(=S)[nH]c2ccccc21", "cytotoxicity call": "inactive"}, {"smiles": "CC(=O)O.N=C(N)NN=Cc1c(Cl)cccc1Cl", "cytotoxicity call": "inactive"}, {"smiles": "CO[C@H]1CN(C)C(=O)c2cc(NC(=O)C3CC3)ccc2OC[C@H](C)N(C(=O)CN2CCOCC2)C[C@@H]1C", "cytotoxicity call": "inactive"}, {"smiles": "COc1ccc(NC(=O)N(C)C[C@H]2OCCCC[C@@H](C)Oc3ccc(NC(=O)Nc4c(C)noc4C)cc3C(=O)N([C@H](C)CO)C[C@@H]2C)cc1", "cytotoxicity call": "inactive"}, {"smiles": "OC[C@@H]1CCCCN1", "cytotoxicity call": "inactive"}, {"smiles": "COc1ccc(S(=O)(=O)Nc2ccc3c(c2)C(=O)N([C@H](C)CO)C[C@H](C)[C@H](CN(C)S(=O)(=O)c2cn(C)cn2)O3)cc1", "cytotoxicity call": "inactive"}, {"smiles": "C[C@@H]1OC2=C(Cl)C(=O)N3CCC[C@H]3C[C@@]21O", "cytotoxicity call": "inactive"}, {"smiles": "C[C@@H]1CCCCO[C@@H](CN(C)Cc2ccccc2)[C@H](C)CN([C@H](C)CO)C(=O)c2cc(NC(=O)C3CCCCC3)ccc2O1", "cytotoxicity call": "inactive"}, {"smiles": "COc1ccc(C(=O)Nc2ccc3c(c2)C(=O)N(C)[C@@H]2CC[C@H](CC(=O)NCC4CC4)O[C@H]2CO3)cc1", "cytotoxicity call": "active"}, {"smiles": "NNCCc1ccccc1", "cytotoxicity call": "inactive"}, {"smiles": "C[C@@H]1CCCCO[C@H](CN(C)Cc2ccc(C(F)(F)F)cc2)[C@H](C)CN([C@@H](C)CO)C(=O)c2cc(NC(=O)Cc3ccccc3)ccc2O1", "cytotoxicity call": "inactive"}, {"smiles": "CCCC#Cc1cnc2c(c1)C(=O)N([C@@H](C)CO)C[C@H](C)[C@@H](CN(C)S(=O)(=O)c1cccc(OC)c1)O2", "cytotoxicity call": "inactive"}, {"smiles": "COc1ccc2c(c1)OCC(=Cc1ccc(OC)c(O)c1)C2=O", "cytotoxicity call": "active"}, {"smiles": "C[C@H](CO)N1C[C@H](C)[C@@H](CN(C)C(=O)CN2CCOCC2)Oc2ncc(C3=CCCCC3)cc2C1=O", "cytotoxicity call": "inactive"}, {"smiles": "C[C@@H]1CN([C@H](C)CO)C(=O)c2c(c3ccccc3n2C)-c2ccccc2CO[C@@H]1CN(C)Cc1cccc(O)c1", "cytotoxicity call": "inactive"}, {"smiles": "C[C@H](CO)N1C[C@H](C)[C@@H](CN(C)C)Oc2ccc(NS(=O)(=O)c3ccc(Cl)cc3)cc2CC1=O", "cytotoxicity call": "inactive"}, {"smiles": "Cc1ccc(S(=O)(=O)Nc2ccc3c(c2)CC(=O)N([C@H](C)CO)C[C@@H](C)[C@H](CN(C)Cc2ccncc2)O3)cc1", "cytotoxicity call": "inactive"}, {"smiles": "COC(=O)C[C@](O)(CCCC(C)(C)O)C(=O)O[C@@H]1C(OC)=C[C@]23CCCN2CCc2cc4c(cc2[C@H]13)OCO4", "cytotoxicity call": "active"}, {"smiles": "O=C1O[C@H](c2ccccc2)[C@H](c2ccccc2)N2[C@H]1[C@@H](C(=O)O)[C@]1(C(=O)Nc3ccc(C#CC4=CCCCC4)cc31)[C@H]2c1ccc(O)cc1", "cytotoxicity call": "inactive"}, {"smiles": "C[C@H]1CCCCO[C@H](CN(C)Cc2ccc(Cl)c(Cl)c2)[C@@H](C)CN([C@@H](C)CO)C(=O)c2cc(NC(=O)Nc3ccc(F)cc3)ccc2O1", "cytotoxicity call": "active"}, {"smiles": "C[C@@H]1CCCCO[C@@H](CN(C)C(=O)NC2CCCCC2)[C@@H](C)CN([C@H](C)CO)C(=O)c2cc(NS(=O)(=O)c3ccc(F)cc3)ccc2O1", "cytotoxicity call": "inactive"}, {"smiles": "C[C@@H]1CN([C@@H](C)CO)C(=O)c2cc(C#C[C@@H](C)O)cnc2O[C@H]1CN(C)Cc1cncnc1", "cytotoxicity call": "inactive"}, {"smiles": "Cc1ccc(S(=O)(=O)Nc2ccc3c(c2)C(=O)N([C@@H](C)CO)C[C@@H](C)[C@@H](CN(C)Cc2ccc(C(F)(F)F)cc2)OCCCC[C@H](C)O3)cc1", "cytotoxicity call": "inactive"}, {"smiles": "COc1ccc(NC(=O)Nc2ccc3c(c2)C(=O)N([C@@H](C)CO)C[C@@H](C)[C@@H](CN(C)S(=O)(=O)c2ccc(OC)cc2)OCCCC[C@@H](C)O3)cc1", "cytotoxicity call": "inactive"}, {"smiles": "C[C@@H]1CN([C@H](C)CO)C(=O)Cc2cc(NC(=O)Cn3cnnn3)ccc2O[C@@H]1CN(C)C(=O)Nc1ccc(F)cc1", "cytotoxicity call": "inactive"}, {"smiles": "CO[C@H]1CN(C)C(=O)c2ccc(NC(=O)NC(C)C)cc2OC[C@@H](C)N(Cc2ccc(-c3ccccn3)cc2)C[C@@H]1C", "cytotoxicity call": "inactive"}, {"smiles": "CC(C)C(O)=C1C(=O)OC(c2ccoc2)C2(C)C(O)C(O)C34OC5(C)OC3(C12)C(O)C1(O)C(O)C2(C)CC1(O5)C4(C)C2CC(=O)O", "note": "(centres undefined)", "cytotoxicity call": "inactive"}, {"smiles": "O=C(O)c1cc(O)c(O)c(O)c1", "cytotoxicity call": "inactive"}, {"smiles": "COc1cccc(C#Cc2ccc3c(c2)O[C@@H](CN(C)C(=O)CN2CCOCC2)[C@H](C)CN([C@@H](C)CO)S3(=O)=O)c1", "cytotoxicity call": "inactive"}, {"smiles": "O=C1NC(=O)[C@@]2(CCOc3ccc(F)cc32)N1", "cytotoxicity call": "inactive"}, {"smiles": "O=S(=O)(NCC[C@H]1CC[C@@H](NS(=O)(=O)c2ccccc2Cl)[C@H](CO)O1)c1ccc(F)cc1", "cytotoxicity call": "inactive"}, {"smiles": "COc1cccc(NC(=O)C[C@@H]2CC[C@H]3[C@@H](COc4ccc(NC(=O)C5CCOCC5)cc4C(=O)N3C)O2)c1", "cytotoxicity call": "inactive"}, {"smiles": "C[C@@H]1CN([C@@H](C)CO)C(=O)c2cccc(NC(=O)C3CC3)c2O[C@@H]1CN(C)Cc1ccc(Oc2ccccc2)cc1", "cytotoxicity call": "inactive"}, {"smiles": "Cc1ccc(S(=O)(=O)N(C)C[C@@H]2Oc3ccc(NC(=O)CCN4CCOCC4)cc3CC(=O)N([C@@H](C)CO)C[C@H]2C)cc1", "cytotoxicity call": "inactive"}, {"smiles": "COc1ccc(NC(=O)Nc2cccc3c2O[C@H](CN(C)Cc2ccc(-c4ccccc4)cc2)[C@@H](C)CN([C@@H](C)CO)C3=O)cc1", "cytotoxicity call": "active"}, {"smiles": "CON=C(C(=O)NC1C(=O)N2C(C(=O)[O-])=C(CSc3nc(=O)c([O-])nn3C)CSC12)c1csc(N)n1.O.O.O.[Na+].[Na+]", "note": "(centres undefined)", "cytotoxicity call": "inactive"}, {"smiles": "CC(C)NC(=O)Nc1ccc2c(c1)C(=O)N([C@H](C)CO)C[C@H](C)[C@@H](CN(C)CC1CCCCC1)OCCCC[C@H](C)O2", "cytotoxicity call": "inactive"}, {"smiles": "CO[C@H]1CN(C)C(=O)c2cc(NC(=O)c3ccccc3)ccc2OC[C@@H](C)N(C(=O)CN(C)C)C[C@H]1C", "cytotoxicity call": "inactive"}]}]}
